According to PubChem BioAssay (NCI):
About 83,000 compounds went through this panel and 20% of them were active in at least one assay; those are over-represented in the sample as a whole.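 Growth was measured after 48 h exposure to one concentration of compound in 96-well plates. Values under 10 count as active.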 Calls of active or inactive are those of the source.

Columns and labels:
Assay in all cases: NCI-60 one-dose screen, 48 h (100 = growth as untreated, 0 = no growth, -100 = all killed)
HCT-15 colon = settings: 10 µM
HT29 colon = settings: 10 µM
SNB-75 CNS = settings: 10 µM
U251 CNS = settings: 10 µM
PC-3 prostate = settings: 10 µM
SK-MEL-5 melanoma = settings: 10 µM
UACC-62 melanoma = settings: 10 µM unless noted
LOX IMVI melanoma = settings: 10 µM
SK-MEL-28 melanoma = settings: 10 µM
SK-MEL-2 melanoma = settings: 10 µM
EKVX NSCLC = settings: 10 µM
SN12C renal = settings: 10 µM
TK-10 renal = settings: 10 µM unless noted
ACHN renal = settings: 10 µM
CAKI-1 renal = settings: 10 µM
A498 renal = settings: 10 µM
CCRF-CEM leukemia = settings: 10 µM
MOLT-4 leukemia = settings: 10 µM
SNB-19 CNS = settings: 10 µM
UO-31 renal = settings: 10 µM

Measured: growth

Cc1ccc(C)n1-c1ccsc1C(=O)NNC(=O)CCl
inactive: HCT-15 colon 88.8% | HT29 colon 106% | SNB-75 CNS 112% | U251 CNS 95.6% | PC-3 prostate 93.4% | SK-MEL-5 melanoma 85.8% | UACC-62 melanoma 82.7% | LOX IMVI melanoma 16.4% | SK-MEL-28 melanoma 111% | SK-MEL-2 melanoma 91.2% | EKVX NSCLC 81.2% | SN12C renal 92.2% | TK-10 renal 105% | ACHN renal 98.5% | CAKI-1 renal 84.8% | A498 renal 104% | CCRF-CEM leukemia 61% | MOLT-4 leukemia 92.9%

CC(CC(=O)c1ccccc1)c1ccccc1 (configuration not stated)
inactive: HCT-15 colon 108% | HT29 colon 95.7% | SNB-75 CNS 104% | SNB-19 CNS 109% | PC-3 prostate 99.5% | UACC-62 melanoma 107% | SK-MEL-28 melanoma 101% | SN12C renal 107% | UO-31 renal 95.4% | TK-10 renal 90.1% | ACHN renal 115% | CAKI-1 renal 106% | A498 renal 88.8% | CCRF-CEM leukemia 98.4% | MOLT-4 leukemia 103%

O=C(Cc1nc2ccc([N+](=O)[O-])cc2nc1CC(=O)c1cccnc1)c1cccnc1
inactive: HCT-15 colon 58.3% | HT29 colon 95.8% | U251 CNS 37.7% | PC-3 prostate 96.7% | SK-MEL-5 melanoma 74.5% | UACC-62 melanoma 69.4% | LOX IMVI melanoma 49.4% | SK-MEL-28 melanoma 80.6% | SK-MEL-2 melanoma 113% | EKVX NSCLC 63.2% | SN12C renal 56.2% | TK-10 renal 75.5% | ACHN renal 54.1% | CAKI-1 renal 81.5% | A498 renal 86.9% | CCRF-CEM leukemia 48.7% | MOLT-4 leukemia 80.8%
active: SNB-75 CNS 4%

NCCC(=O)c1ccc(Cl)cc1
inactive: HCT-15 colon 107% | HT29 colon 106% | SNB-75 CNS 96.1% | U251 CNS 105% | PC-3 prostate 97.2% | SK-MEL-5 melanoma 99.5% | UACC-62 melanoma 112% | LOX IMVI melanoma 106% | SK-MEL-28 melanoma 109% | SK-MEL-2 melanoma 101% | EKVX NSCLC 110% | SN12C renal 108% | UO-31 renal 85.7% | TK-10 renal 102% | ACHN renal 121% | CAKI-1 renal 101% | A498 renal 107% | CCRF-CEM leukemia 103% | MOLT-4 leukemia 89.6%

CSC(=N\N=C\c1ccc(N(C)C)cc1)/N=C/N(C)C
inactive: HCT-15 colon 96.1% | HT29 colon 113% | SNB-75 CNS 102% | SNB-19 CNS 100% | PC-3 prostate 106% | UACC-62 melanoma 112% | SK-MEL-28 melanoma 111% | SN12C renal 108% | UO-31 renal 101% | TK-10 renal 131% | ACHN renal 101% | CAKI-1 renal 104% | A498 renal 97% | MOLT-4 leukemia 101%

CC(=O)C1CCCCC1
inactive: HCT-15 colon 95% | HT29 colon 104% | SNB-75 CNS 87.1% | SNB-19 CNS 100% | SK-MEL-5 melanoma 99.9% | UACC-62 melanoma 103% | LOX IMVI melanoma 99.9% | SK-MEL-28 melanoma 102% | SK-MEL-2 melanoma 106% | SN12C renal 97.5% | UO-31 renal 92.8% | TK-10 renal 99.5% | ACHN renal 97.3% | CAKI-1 renal 90.8% | A498 renal 99.1%

COC(=O)C(C)Oc1ccc(OC#N)cc1 (configuration not stated)
inactive: HCT-15 colon 99.7% | HT29 colon 102% | SNB-75 CNS 88.9% | U251 CNS 101% | PC-3 prostate 86.4% | SK-MEL-5 melanoma 99% | UACC-62 melanoma 86.8% | LOX IMVI melanoma 93.2% | SK-MEL-28 melanoma 106% | SK-MEL-2 melanoma 110% | EKVX NSCLC 99.8% | SN12C renal 91.8% | TK-10 renal 107% | ACHN renal 101% | CAKI-1 renal 86.5% | A498 renal 107% | CCRF-CEM leukemia 102% | MOLT-4 leukemia 73.7%

CC1(C)S(=O)(=O)OCCOS1(=O)=O
inactive: HCT-15 colon 101% | HT29 colon 105% | SNB-75 CNS 98.7% | U251 CNS 95% | PC-3 prostate 100% | SK-MEL-5 melanoma 93.6% | UACC-62 melanoma 92.3% | LOX IMVI melanoma 95.2% | SK-MEL-28 melanoma 112% | SK-MEL-2 melanoma 115% | EKVX NSCLC 94.8% | SN12C renal 101% | TK-10 renal 93.2% | ACHN renal 106% | A498 renal 101% | CCRF-CEM leukemia 78.8% | MOLT-4 leukemia 102%

O=C(Cc1nc2ccc([N+](=O)[O-])cc2nc1CC(=O)c1ccccc1)c1ccccc1
active: LOX IMVI melanoma 3.86%
inactive: HCT-15 colon 35.2% | HT29 colon 75.3% | SNB-75 CNS 65.2% | U251 CNS 49.2% | PC-3 prostate 59.4% | UACC-62 melanoma 53.2% | SK-MEL-28 melanoma 64.7% | SK-MEL-2 melanoma 103% | EKVX NSCLC 55.8% | SN12C renal 75% | TK-10 renal 104% | ACHN renal 57% | A498 renal 132% | CCRF-CEM leukemia 40.5% | MOLT-4 leukemia 54.2%

CSc1[nH]c(=O)ncc1F
inactive: HCT-15 colon 100% | HT29 colon 112% | SNB-75 CNS 102% | U251 CNS 100% | PC-3 prostate 96.5% | SK-MEL-5 melanoma 101% | UACC-62 melanoma 92.8% | LOX IMVI melanoma 95.8% | SK-MEL-28 melanoma 111% | SK-MEL-2 melanoma 117% | EKVX NSCLC 101% | SN12C renal 101% | TK-10 renal 109% | ACHN renal 95% | CAKI-1 renal 91.5% | A498 renal 101% | CCRF-CEM leukemia 91.2% | MOLT-4 leukemia 117%

CCOC(=O)c1cc(/C=C/c2cccc(Cl)c2)on1
active: LOX IMVI melanoma -3.76%
inactive: HCT-15 colon 64.8% | HT29 colon 78.8% | SNB-75 CNS 87.4% | U251 CNS 87.5% | PC-3 prostate 85.1% | SK-MEL-5 melanoma 96.9% | UACC-62 melanoma 78.8% | SK-MEL-28 melanoma 104% | SK-MEL-2 melanoma 113% | EKVX NSCLC 75.4% | SN12C renal 86.2% | TK-10 renal 111% | ACHN renal 90.9% | A498 renal 110% | CCRF-CEM leukemia 67% | MOLT-4 leukemia 99.9%

CCOC(=O)/C(=C/c1ccc(OC)cc1)N(CC)CC
inactive: HCT-15 colon 112% | HT29 colon 109% | SNB-19 CNS 103% | U251 CNS 99.1% | PC-3 prostate 95.4% | SK-MEL-5 melanoma 99.7% | UACC-62 melanoma 102% | LOX IMVI melanoma 97.7% | SK-MEL-28 melanoma 112% | SK-MEL-2 melanoma 103% | EKVX NSCLC 106% | SN12C renal 102% | UO-31 renal 92.9% | TK-10 renal 107% | ACHN renal 113% | CAKI-1 renal 103% | A498 renal 109% | CCRF-CEM leukemia 100% | MOLT-4 leukemia 99%

Cc1ccncc1C(N)=O
inactive: HCT-15 colon 96.6% | HT29 colon 105% | SNB-75 CNS 80.9% | U251 CNS 98.3% | SK-MEL-5 melanoma 100% | UACC-62 melanoma 95.8% | LOX IMVI melanoma 93.2% | SK-MEL-28 melanoma 114% | EKVX NSCLC 106% | SN12C renal 101% | UO-31 renal 97% | TK-10 renal 112% | CAKI-1 renal 64.4% | A498 renal 82.7% | CCRF-CEM leukemia 83.1% | MOLT-4 leukemia 95.2%

C#C[C@H]1CCCCCC1O (some centres not stated)
inactive: HCT-15 colon 114% | HT29 colon 107% | SNB-19 CNS 106% | U251 CNS 99.7% | PC-3 prostate 90.1% | SK-MEL-5 melanoma 98.1% | UACC-62 melanoma 100% | LOX IMVI melanoma 97% | SK-MEL-28 melanoma 122% | SK-MEL-2 melanoma 101% | EKVX NSCLC 104% | SN12C renal 101% | UO-31 renal 97.1% | TK-10 renal 109% | ACHN renal 116% | CAKI-1 renal 101% | A498 renal 99.3% | CCRF-CEM leukemia 97.1% | MOLT-4 leukemia 98.4%

COc1ccc(NC(=O)CCl)cc1
inactive: HCT-15 colon 72.3% | HT29 colon 67.3% | SNB-19 CNS 104% | PC-3 prostate 74.6% | SK-MEL-5 melanoma 65.3% | UACC-62 melanoma 83.1% | SK-MEL-28 melanoma 97.2% | SK-MEL-2 melanoma 74.9% | EKVX NSCLC 103% | SN12C renal 67.2% | UO-31 renal 90.9% | TK-10 renal 118% | ACHN renal 88.8% | CAKI-1 renal 97% | A498 renal 120% | CCRF-CEM leukemia 50.5% | MOLT-4 leukemia 64.4%
active: U251 CNS 6.32%

CCOc1ccc(/C=C/C(=O)c2ccccc2)cc1
inactive: HCT-15 colon 92.4% | HT29 colon 96.1% | SNB-19 CNS 92.2% | U251 CNS 86.7% | PC-3 prostate 73.7% | SK-MEL-5 melanoma 99.6% | UACC-62 melanoma 88.9% | LOX IMVI melanoma 93.5% | SK-MEL-28 melanoma 100% | SK-MEL-2 melanoma 91.9% | EKVX NSCLC 107% | SN12C renal 95.7% | UO-31 renal 84% | TK-10 renal 97.6% | ACHN renal 108% | A498 renal 88.8% | CCRF-CEM leukemia 55.9% | MOLT-4 leukemia 77.6%

O=C(O)c1cc([N+](=O)[O-])ccc1Cl
inactive: HCT-15 colon 100% | HT29 colon 84.3% | SNB-19 CNS 99.4% | U251 CNS 106% | PC-3 prostate 88.8% | SK-MEL-5 melanoma 100% | UACC-62 melanoma 95.6% | LOX IMVI melanoma 99.5% | SK-MEL-2 melanoma 97.3% | EKVX NSCLC 118% | SN12C renal 95.6% | UO-31 renal 79.9% | TK-10 renal 81.2% | ACHN renal 105% | CAKI-1 renal 101% | A498 renal 106% | CCRF-CEM leukemia 114% | MOLT-4 leukemia 73.2%

COc1ccc(C2(O)CCCCC2)cc1
inactive: HCT-15 colon 112% | HT29 colon 106% | SNB-19 CNS 102% | U251 CNS 100% | PC-3 prostate 89.7% | SK-MEL-5 melanoma 98.6% | UACC-62 melanoma 94.7% | LOX IMVI melanoma 96.1% | SK-MEL-28 melanoma 120% | SK-MEL-2 melanoma 107% | EKVX NSCLC 105% | SN12C renal 101% | UO-31 renal 97% | TK-10 renal 113% | ACHN renal 115% | CAKI-1 renal 100% | A498 renal 86.9% | CCRF-CEM leukemia 96.1% | MOLT-4 leukemia 97.5%
